Source: PubChem BioAssay
12-LOX inh: inhibitors of human 12S-lipoxygenase ALOX12. purified 12hLO, xylenol orange hydroperoxide absorbance. hit rate 1.1% among 580,000. Potency, µM (series often up to 108 µM), actives largely listed as inhibitors. AID 1671190. P18054
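Purified human 12hLO (150 nM final) in 25 mM Hepes, 0.01% Triton X-100, pH 7.0 was preincubated 15 min at room temperature with compound. Then 40 uM arachidonic acid was added, 30 min. Hydroperoxide was read by Fe-XO absorbance ratio 573/405 nm.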
rTrxR1 inhibitor: blocks rat thioredoxin reductase 1. Potency, µM (highest dose often 114 µM), actives largely listed as inhibitors. O89049. AID 588453. recombinant rTrxR1, NADPH fluorescence consumption, selenite substrate. hit rate 1% among 390,000; further: nearly all actives have a fitted effect of over 65% in size
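Rat TrxR1 (90 nM in the dispensed reagent) was pre-reduced with 400 uM NADPH for 5 min at room temperature, then incubated with compound for 15 min. After 400 uM selenite was added, NADPH fluorescence (Ex 340/Em 450 nm) was followed for 8 min.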
GRP78 ERSR act: induces the endoplasmic reticulum stress response in human glioma cells; U87-MG GRP78 promoter luciferase reporter, 16 h; Potency, µM, most hits filed as activators; AID 602332; hit rate 0.02% among 420,000; further: series mostly up to about 76 µM; nearly all actives have a fitted effect of over 35% in size
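Stably transfected U87-MG human glioma cells carrying a GRP78-based luminescent sensor were seeded at 1000 cells/well, pin-dosed with compounds and incubated 16 h. Luciferase reagent was then added, and end-point luminescence was read after 10 min at room temperature.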
IDH1 R132H inh: human IDH1 R132H inhibition; IDH1-R132H enzyme, NADPH consumption, diaphorase/resazurin fluorescence; hit rate 0.093% among 390,000; O75874; Potency, µM (highest dose often 76.6 µM), hits mostly inhibitors; further: nearly all actives have a fitted effect of over 65% in size
Target sequence (O75874 whole entry R132H, stated change not applied): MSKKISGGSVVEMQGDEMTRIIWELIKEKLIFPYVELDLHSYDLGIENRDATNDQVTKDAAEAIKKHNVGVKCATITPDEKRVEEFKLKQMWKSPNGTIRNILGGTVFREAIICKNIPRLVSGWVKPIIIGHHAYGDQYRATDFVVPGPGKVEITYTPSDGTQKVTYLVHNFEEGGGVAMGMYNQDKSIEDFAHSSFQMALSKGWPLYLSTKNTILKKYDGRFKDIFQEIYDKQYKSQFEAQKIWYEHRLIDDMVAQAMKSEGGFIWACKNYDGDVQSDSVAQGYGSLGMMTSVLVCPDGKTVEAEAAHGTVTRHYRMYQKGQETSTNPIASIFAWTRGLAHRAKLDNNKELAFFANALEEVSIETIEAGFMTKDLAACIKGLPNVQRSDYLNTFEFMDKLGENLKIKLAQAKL
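IDH1-R132H (0.5 ug/mL dispensed) in pH 7.5 Tris buffer was preincubated 30 min with compound, then given a substrate mix of 0.016 mM NADPH and 2 mM alpha-KG for 80 min at room temperature; remaining NADPH was read by diaphorase/resazurin fluorescence.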
Apoferritin bind: candidate novel general anesthetic via apoferritin binding | Potency, µM (highest dose often 77.5 µM), usual class: inhibitors | P02791 | apoferritin/1-aminoanthracene competitive binding, fluorescence | hit rate 0.074% among 350,000; further: nearly all actives have a fitted effect of over 20% in size
Target sequence (P02791 2-175 limits assumed): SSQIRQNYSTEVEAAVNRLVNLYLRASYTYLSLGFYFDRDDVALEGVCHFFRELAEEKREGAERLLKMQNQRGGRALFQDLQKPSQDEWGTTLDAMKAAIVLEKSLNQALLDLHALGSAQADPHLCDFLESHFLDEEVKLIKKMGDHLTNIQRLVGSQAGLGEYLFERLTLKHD
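Horse-spleen apoferritin (10 uM) was mixed with 50% saturated 1-aminoanthracene in PBS, exposed to compounds for 10 min at room temperature, and read for fluorescence (ex 380 nm, em 535 nm). Competitive displacement was fitted with a four-parameter Hill equation.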
TrxR1 substrate: rat thioredoxin reductase 1 substrate activity; O89049; purified TrxR1 substrate turnover, NADPH consumption readout; Potency, µM (top dose mostly 114 µM); hit rate 0.01% among 390,000; AID 588456; further: nearly all actives have a fitted effect of over 50% in size
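Rat TrxR1, dispensed at 90 nM, was prereduced with 400 uM NADPH (final) for 5 min at ~22 deg C, then incubated with compound 15 min before 400 uM selenite. A first-read NADPH fluorescence drop versus no-compound background flagged substrates.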
Large screens that a line does not name were inactive; ! = repeats disagree. An excerpt weighted towards active compounds, which were near 1.7% of everything screened. The call rests on the fitted dose curve; in most records, active means well fitted curve in the direction sought with a large enough effect; inconclusive means small, poorly fitted or top-dose-only effect, or another doubt; inactive means no such curve, though single readings can be large; an effect the other way counts as inactive or inconclusive.

CCCC(=O)NC(c1ccc(C)cc1)c1ccc2cccnc2c1O (centres undefined)	none (no result: 12-LOX inh)
Cc1ccc(CNC(=O)C2c3ccccc3C(=O)N3CCc4ccccc4C23)o1 (centres undefined)	rTrxR1 inhibitor 1.8µM
COc1cc(OC)c2c(-c3ccccc3)cc(=O)oc2c1C(CC(=O)N1CCCC1)c1ccc2c(c1)OCO2 (centres undefined)	12-LOX inh 50µM
C=CCN1C(=O)N/C(=C/c2ccc(N3CCOCC3)o2)C1=O	none (no result: rTrxR1 inhibitor, GRP78 ERSR act, IDH1 R132H inh, TrxR1 substrate)
Cn1c(=O)[nH]c(=O)c2c1[nH]c(=S)n2CCCc1ccccc1	12-LOX inh inconclusive
Cc1ccc(N2C(=O)[C@@H]3C(c4cccnc4)=NO[C@@H]3C2=O)c(C)c1	none
O=C(c1cccc(Cl)c1)N1c2nc(-c3ccco3)nn2C2(CCCCC2)[C@@H]2CCCC[C@@H]21	none
O=c1[nH]c(C2CCN(Cc3cccc(-c4cccs4)c3)CC2)nc2ccc(F)cc12	none (no result: rTrxR1 inhibitor, GRP78 ERSR act, IDH1 R132H inh, Apoferritin bind, TrxR1 substrate)
Cn1c(Cn2cccn2)nnc1C1CC(NC(=O)CCN2CCCO2)C1 (centres undefined)	none (no result: rTrxR1 inhibitor, GRP78 ERSR act, IDH1 R132H inh, Apoferritin bind, TrxR1 substrate)
S=c1[nH]nc(-c2cc(-c3ccco3)[nH]n2)n1-c1ccccc1Cl	12-LOX inh inconclusive, rTrxR1 inhibitor inconclusive
CC(=O)Nc1ccc(C2Nc3c(C)cc(C)cc3-c3cc(C)nn32)cc1 (centres undefined)	none
Cc1nc2ccc([N+](=O)[O-])cc2nc1C	none
Cc1cccc(N/N=C/c2ccccc2O)c1	12-LOX inh 39.8µM
O=C(c1ccccc1)N1CCCC2(C1)C(=NC1CCCC1)NC(=O)N2c1cccnc1 (centres undefined)	none (no result: rTrxR1 inhibitor, GRP78 ERSR act, IDH1 R132H inh, Apoferritin bind, TrxR1 substrate)
CCc1[nH]nc(C(=O)N2CC[C@H](N3CCOCC3)[C@H](CCC(=O)O)C2)c1C	none (no result: rTrxR1 inhibitor, GRP78 ERSR act, IDH1 R132H inh, Apoferritin bind, TrxR1 substrate)
CC(=O)N1CCc2nc3sc(C(=O)Nc4ccc(F)cc4)c(N)c3c(C(F)(F)F)c2C1	none (no result: rTrxR1 inhibitor, GRP78 ERSR act, IDH1 R132H inh, Apoferritin bind, TrxR1 substrate)
O=C(O)CC1(Cc2nc3ccccc3s2)CCCC1	none (no result: rTrxR1 inhibitor, GRP78 ERSR act, IDH1 R132H inh, Apoferritin bind, TrxR1 substrate)
CCOC(=O)c1cccc(NC(=O)c2ccc3c(c2)N(CC)C2CCCCCN2C3=O)c1 (centres undefined)	none (no result: rTrxR1 inhibitor, GRP78 ERSR act, IDH1 R132H inh, Apoferritin bind, TrxR1 substrate)
[N-]=C=C1C(=O)NC(=O)C([n+]2ccc(-c3ccncc3)cc2)C1c1ccccc1C(F)(F)F (centres undefined)	12-LOX inh inconclusive
CCCCCC(=O)N1C[C@H](n2cc(COC(=O)c3ccccc3)nn2)[C@@H](O)C[C@@H]1c1ccc(C)cc1	12-LOX inh 40µM (no result: rTrxR1 inhibitor, Apoferritin bind, TrxR1 substrate)
CC(=O)c1sc(N/N=C\c2c(O)ccc3ccccc23)nc1C	12-LOX inh 39.8µM (no result: Apoferritin bind)
CSc1cccc(NC(=S)NN/C(=N/S(=O)(=O)c2ccccc2)N2CCCC2)c1	12-LOX inh 45µM (no result: rTrxR1 inhibitor, GRP78 ERSR act, IDH1 R132H inh, Apoferritin bind, TrxR1 substrate)
Cc1ccc(-n2c(-c3ccccc3)cc(C=Nc3ccc(C)c(C)c3)c2-c2ccccc2)cc1	12-LOX inh 20µM (no result: rTrxR1 inhibitor, GRP78 ERSR act, IDH1 R132H inh, Apoferritin bind, TrxR1 substrate)
COC(=O)CC(NC(=S)NC(=O)c1ccccc1)c1ccc(Br)cc1 (centres undefined)	12-LOX inh 7.94µM, rTrxR1 inhibitor inconclusive
Cc1ccc2[nH]c(=O)c(CN(Cc3cccnc3)Cc3nnnn3CCN3CCOCC3)cc2c1	rTrxR1 inhibitor 11µM
O=C(O)c1ccc(F)c(S(=O)(=O)N2CCC2)c1	none (no result: rTrxR1 inhibitor, GRP78 ERSR act, IDH1 R132H inh, Apoferritin bind, TrxR1 substrate)
c1cncc(-c2nc(-c3ccco3)cs2)c1	12-LOX inh inconclusive, rTrxR1 inhibitor 35µM
CC1=CC(=O)C(Sc2ccc(C)cc2)=CC1=O	12-LOX inh 1.12µM (no result: rTrxR1 inhibitor, Apoferritin bind, TrxR1 substrate)
Cc1ccc2[nH]c(=O)c(CN(Cc3cccnc3)Cc3nnnn3CC3CCCO3)cc2c1 (centres undefined)	none
